TcdB GH inh: TcdB glycohydrolase inhibitors, primary screen, biochemical, single point, plate reader; TcdB glycohydrolase enzymatic assay; inhibition, % at 9.99 µM; 350,000 compounds, 0.24% hits; AID 652162, 2013; in the data active = inhibition above about 10%
DUSP3 inh: VHR1 phosphatase inhibitors, primary screen, biochemical, absorbance, uHTS; recombinant VHR phosphatase, pNPP absorbance; 290,000 compounds, 0.52% hits; inhibition, % at 13.3 µM; in the data active = inhibition above about 50%
MazF activator: activators of E. coli MazEF toxin-antitoxin RNase, primary screen, biochemical, fluorescence, uHTS; AID 504720, 2011; activation, % at 20 µM; FAM/BHQ RNA-DNA oligo cleavage fluorescence, 5 h; Endoribonuclease toxin MazF (Escherichia coli (strain K12)), P0AE70; 350,000 compounds, 0.32% hits; in the data active = activation above about 50%
FadD28 binding: inhibitors of FadD28 bisubstrate probe binding, primary screen, biochemical, fluorescence polarization, single point. Mycobacterium tuberculosis FadD28 fatty-acid-AMP ligase. inhibition, % at 12.5 µM. 360,000 compounds, 0.22% hits. AID 588549, 2011; in the data active = inhibition above about 8.5%, passing the limit was not always enough
Mtb BioA inh: M. tuberculosis BioA enzyme inhibitors, primary screen, biochemical, plate reader, single point, HTS. purified M. tuberculosis BioA enzyme. inhibition, % at 9.99 µM. 360,000 compounds, 0.096% hits; in the data active = inhibition above about 40%
Y pestis TopoI: Yersinia pestis topoisomerase I inhibitors, primary screen, biochemical, cleavage product accumulation, plate reader, single point; activity, % at 10 µM; 360,000 compounds, 0.064% hits; Y. pestis Topo-I cleavage product accumulation; in the data active = activity above about 50%, passing the limit was not always enough
The depositor's hits bear a star; nt = no result shown. Rows were chosen to be rich in hits. Some 1% of all compounds tested hit in one or more screens of this group.

SMILES	TcdB GH inh	DUSP3 inh	MazF activator	FadD28 binding	Mtb BioA inh	Y pestis TopoI
COc1ccc(/C=C2/NC(=O)N(CC(=O)Nc3cccc(C)c3)C2=O)cc1O	3	15	9	18*	4	-8
Cc1ccc(S(=O)(=O)Nc2ccc3c(c2)CC(=O)N([C@@H](C)CO)C[C@@H](C)[C@H](CN(C)Cc2ccc(C(=O)O)cc2)O3)cc1	2	nt	nt	nt	nt	nt
OC(Cn1ccnc1)c1ccc(Cl)cc1Cl (stereo not given)	nt	29	159*	-1	0	5
CN1C(=O)c2cc(NC(=O)C3CC3)ccc2OC[C@@H]2O[C@@H](CC(=O)NCc3ccccc3F)CC[C@@H]21	-3	nt	nt	nt	nt	nt
Cc1ccccc1S(=O)(=O)Cc1ccc(C(=O)NCc2ccccc2)o1	-3	57*	6	0	nt	9
CN1CCN(CCCN2c3ccccc3Sc3ccc(Cl)cc32)CC1	-1	-3	6	8.2*	4	-8
O=C(c1cc(COc2c(F)cccc2F)on1)N(Cc1ccccc1)CC1CC1	0	-4	-8	-6	-1	64*
Nc1ccc(C(=O)N/N=C/c2ccc(N3CCOCC3)s2)cc1	-7	nt	-5	-4	0	-19
CCN(CC)S(=O)(=O)c1cc(C(=O)OCC(=O)Nc2cccc(Br)c2)ccc1F	nt	-4	-2	56*	nt	8
Cc1nn(C)cc1NC(=O)C[C@@H]1CC[C@H]2[C@@H](COc3ccc(NC(=O)NC(C)C)cc3C(=O)N2C)O1	-2	nt	nt	nt	6	nt
CCN1/C(=C/c2ccc3cccc(C)c3[n+]2CC)Sc2ccccc21	nt	19	73*	1	4	9
Cc1cccc2cc3c(N)c(C#N)sc3nc12	nt	8	92*	-2	4	-27
Cc1ccc(Cn2ccc(NC(=O)c3cc(-c4cccs4)on3)n2)cc1	nt	17	-39	0	0	87*
COc1ccc(-c2ccc(-c3noc(-c4ccccc4C)n3)c(OC)n2)cc1	nt	4	-23	-2	-2	4
CCCC(=O)Oc1ccc(C2NC(=O)c3ccccc3O2)cc1OC (stereo not given)	2	60*	4	-4	-2	16
CCCCn1c(-c2cccc3ccccc23)nc2cc3[nH]c(=O)c(C(C)C)nc3cc21	0	32	-1	-5	2	10
O=C(CC(F)(F)F)N1C[C@@H]2[C@H](c3ccccc31)[C@@H](CO)N2C(=O)c1cccnc1	1	nt	nt	nt	-3	nt
C[C@@H]1CCCCO[C@H](CN(C)S(=O)(=O)c2cccs2)[C@H](C)CN([C@@H](C)CO)C(=O)c2cc(NC(=O)C3CCCCC3)ccc2O1	0	nt	nt	nt	3	nt
O=C(NCC[C@@H]1CC[C@H](NC(=O)c2ccc3c(c2)OCO3)[C@H](CO)O1)Nc1cc(F)ccc1F	0	nt	nt	nt	8	nt
CN1C(=O)c2cc(NC(=O)c3ccc(F)cc3)ccc2OC[C@@H]2O[C@H](CC(=O)O)CC[C@H]21	1	nt	nt	nt	-1	nt
COCC(=O)Nc1ccc2c(c1)C(=O)N(C)C[C@H](OC)[C@H](C)CN(C(=O)Cc1cccnc1)[C@H](C)CO2	0	nt	nt	nt	0	nt
Cc1ccc(O)c(C(=O)c2cc(C#N)c3nc4ccccc4n3c2)c1	-2	15	90*	-1	nt	1
COc1ccc(Br)cc1/C=N/n1c(C)nc2ccccc2c1=O	1	58*	-8	0	-1	-1
COCC#Cc1ccc2c(c1)O[C@H](CN(C)S(C)(=O)=O)[C@@H](C)CN([C@@H](C)CO)S2(=O)=O	-1	nt	nt	nt	2	nt
CCOc1ccccc1NC(=O)Cn1c(=O)n(CCC(=O)NC2CCCC2)c(=O)c2ccccc21	nt	24	nt	-2	-1	0
CCCNC(=O)[C@H]1[C@H](CO)[C@H]2Cn3c(ccc(-c4ccc(F)cc4)c3=O)[C@H]2N1CC1CC1	0	nt	nt	nt	4	nt
C/C(CC(=O)Nc1cc(C)ccn1)=N\NC(=O)C(=O)Nc1cccc(C)c1	0	2	195*	-2	nt	-3
Cc1ccc(NC(=O)CN2C(=O)N/C(=C/c3cc(C)n(-c4cccc(C(=O)O)c4)c3C)C2=O)cc1	1	-3	-1	49*	nt	7
CO[C@H](CN(C)C(=O)c1ccccc1F)[C@H](C)CN([C@H](C)CO)S(=O)(=O)c1ccccc1	-5	nt	nt	nt	10	nt
O=C(CCN1C(=O)/C(=C/c2ccco2)SC1=S)Nc1ccc(O)cc1C(=O)O	0	-24	-21	21*	-1	-4

Screening results deposited in PubChem BioAssay by several laboratories.
